PubChem BioAssay (NCATS)
Values joined by “and” are separate entries in the source; they are usually repeats but may differ in a detail not shown here. Equal values may be shown once. Records with an inconclusive call do not appear. Active and inactive are the calls of the source. Calls come from the whole dose curve; as a rule, active = well fitted curve in the direction sought with a large enough effect; inconclusive = small, poorly fitted or top-dose-only effect, or another doubt; inactive = no such curve, though single readings can be large; an effect the other way counts as inactive or inconclusive.

What was measured:
[1] = biological target: Cellular tumor antigen p53 (Homo sapiens) (UniProt P04637); assay: Primary qHTS for small molecule compounds that upregulate eGFP-tagged delta133p53alpha (in N-terminal) cells. (AID 2060322); details: NCI-H358 eGFP-delta133p53alpha fluorescence, 24 h; activation: stronger effect = higher value; note: nearly all actives have a fitted effect of over 75% in size; note: potency is the fitted concentration of half-maximal effect;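 for activation: cells pre-induced with doxycycline then dosed without doxycycline; series mostly up to about 56 µM; 0% = DMSO vehicle and 100% = reference activator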
Sequence of Cellular tumor antigen p53 (Homo sapiens) (P04637 whole entry, looked up): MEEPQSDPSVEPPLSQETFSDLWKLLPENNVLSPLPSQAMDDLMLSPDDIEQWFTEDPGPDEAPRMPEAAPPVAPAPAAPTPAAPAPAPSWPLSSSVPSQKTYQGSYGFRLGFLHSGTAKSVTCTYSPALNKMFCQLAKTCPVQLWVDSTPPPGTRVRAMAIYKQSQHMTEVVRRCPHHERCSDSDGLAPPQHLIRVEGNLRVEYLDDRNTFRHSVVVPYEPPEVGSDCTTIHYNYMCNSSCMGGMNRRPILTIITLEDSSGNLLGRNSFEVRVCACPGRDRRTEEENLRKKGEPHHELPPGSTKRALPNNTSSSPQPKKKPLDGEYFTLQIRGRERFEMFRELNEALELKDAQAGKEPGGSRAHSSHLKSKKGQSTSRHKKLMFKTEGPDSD
Outline: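 NCI-H358 cells pre-induced 24 h with 10 ng/ml doxycycline for eGFP-delta133p53alpha, plated dox-free and exposed 24 h at 37C to titrated compounds. Fixed, Hoechst-stained; gated GFP peak intensity by laser scanning cytometry, normalized to DMSO (0%) and 57.5 uM 5-azacytidine (100%).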

[2] = biological target: Aldehyde dehydrogenase, mitochondrial (Homo sapiens) (UniProt P05091); assay: qHTS for Inhibitors of the Aldehyde Dehydrogenase Family (ALDH2) Primary screen (AID 2061308);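 note: plate controls were vehicle for no effect and reference inhibitor for full effect; nearly all actives have a fitted effect of over 55% in size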
[3] = biological target: Retinaldehyde dehydrogenase 3 (Homo sapiens) (UniProt P47895); assay: qHTS for Inhibitors of the Aldehyde Dehydrogenase Family (ALDH1A3) Validation screen (AID 2061312); note: % is set by controls: 0 for no effect and ±100 for the full control effect; nearly all actives have a fitted effect of over 45% in size
[4] = biological target: Retinaldehyde dehydrogenase 3 (Homo sapiens) (UniProt P47895); assay: qHTS for Inhibitors of the Aldehyde Dehydrogenase Family (ALDH1A3) Primary screen (AID 2061315);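 note: plate controls were DMSO vehicle for no effect and reference inhibitor for full effect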
[5] = BET inhibitor-based combinations targeting novel dependencies in MECOM-rearranged (r) AML: SET-2 cell line (AID 2202231); details: SET-2 AML cells viability, CellTiter-Glo luminescence, 48 h; viability: stronger effect = lower value, concentration not given here; note: nearly all actives have a fitted effect of over 35% in size; note: potency is the fitted concentration of half-maximal effect;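 for viability: plate controls were DMSO treated cells for no effect and wells without cells for full effect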
Outline: (§1)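 Luminescent ATP readout (CellTiter-Glo) after 48 hr drug exposure gives viability. Curves span 11 concentrations and are normalized to DMSO and empty wells. Activity is reported as area under the curve and its Z-transform within each cell line.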

[6] = BET inhibitor-based combinations targeting novel dependencies in MECOM-rearranged (r) AML: OCI-AML3 cell line (AID 2202232); details: Potency: OCI-AML3 viability; note: nearly all actives have a fitted effect of over 35% in size; note: potency is the fitted concentration of half-maximal effect
Outline: as §1

[7] = BET inhibitor-based combinations targeting novel dependencies in MECOM-rearranged (r) AML: MV-4-11 cell line (AID 2202233); note: nearly all actives have a fitted effect of over 45% in size; note: potency is the fitted concentration of half-maximal effect
Outline: (§2)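 Luminescent ATP readout (CellTiter-Glo, 15 min at room temperature) after 48 hr drug exposure gave viability. Dose-response curves, normalized to DMSO and empty-well controls, were summarized as area under the curve and its mean-centred Z-score.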

[8] = BET inhibitor-based combinations targeting novel dependencies in MECOM-rearranged (r) AML: HNT-34 cell line (AID 2202234); note: nearly all actives have a fitted effect of over 35% in size; note: potency is the fitted concentration of half-maximal effect
Outline: as §2

[9] = BET inhibitor-based combinations targeting novel dependencies in MECOM-rearranged (r) AML: UCSD-AML1 cell line (AID 2202235); note: nearly all actives have a fitted effect of over 40% in size; note: potency is the fitted concentration of half-maximal effect
Outline: as §2

[10] = BET inhibitor-based combinations targeting novel dependencies in MECOM-rearranged (r) AML: AML-191 cell line (AID 2202236; note: nearly all actives have a fitted effect of over 35% in size; note: potency is the fitted concentration of half-maximal effect)
Outline: as §1

[11] = BET inhibitor-based combinations targeting novel dependencies in MECOM-rearranged (r) AML: AML-194 cell line (AID 2202237; note: nearly all actives have a fitted effect of over 40% in size; note: potency is the fitted concentration of half-maximal effect)
Outline: as §1

COc1ccc2c(OCc3nnc4ccc(-c5ccccc5)nn34)ccnc2c1
inactive: activation [1] -0.776% and -8.11% | Potency [2] | Potency [3] | Potency [4] | viability [5] 116% | Potency [6] | Potency [7] | Potency [8] | Potency [9] | Potency [10] | Potency [11]

COc1cc2c(cc1OC)CN(CCc1ccc(NC(=O)c3cccc4c(=O)c5cccc(OC)c5[nH]c34)cc1)CC2
inactive: activation [1] -17.9% | Potency [2] | Potency [3] | Potency [4] | viability [5] 111% | Potency [6] | Potency [7] | Potency [8] | Potency [9] | Potency [11]

COc1cccc(-c2cc(F)ccc2C2Cc3nc(N)nc(C)c3C(=O)N2)n1 (stereo not given)
active: Potency [5] 74.2 nM | Potency [6] 66.1 nM | Potency [7] 41.7 nM | Potency [8] 132 nM | Potency [9] 105 nM | Potency [10] 93.4 nM | Potency [11] 93.4 nM
inactive: activation [1] 2.86% | Potency [2] | Potency [3] | Potency [4]

Cc1c(F)cc(C(=O)NC2CC2)cc1-c1ccc(C(=O)NCC(C)(C)C)cn1
inactive: activation [1] 2.86% | Potency [2] | Potency [3] | Potency [4] | viability [5] 92.7% | Potency [6] | Potency [7] | Potency [8] | Potency [10] | Potency [11]

CC(C)(OCc1nn(Cc2ccccc2)c2ccccc12)C(=O)O
inactive: activation [1] -10.7% and 1.91% | Potency [2] | Potency [3] | Potency [4] | viability [5] 104% | Potency [6] | Potency [7] | Potency [8] | Potency [9] | Potency [10] | Potency [11]

c1cc(Nc2cc(C3CC3)[nH]n2)nc(Nc2ccc3nc[nH]c3c2)n1
active: Potency [1] 849 nM | Potency [5] 662 nM | Potency [6] 263 nM | Potency [7] 52.5 nM | Potency [8] 263 nM | Potency [9] 332 nM | Potency [10] 235 nM | Potency [11] 372 nM
inactive: Potency [2] | Potency [3] | Potency [4]

CC(C)C[C@H](NC(=O)[C@H](Cc1ccccc1)NC(=O)c1cnccn1)B(O)O
inactive: Potency [2] | Potency [3] | Potency [4]
active: Potency [1] 968 nM and 379 nM | Potency [5] 16.6 nM | Potency [6] 10.5 nM | Potency [7] 13.2 nM | Potency [8] 14.8 nM | Potency [9] 18.6 nM | Potency [10] 18.6 nM | Potency [11] 20.9 nM

Cc1[nH]c(/C=C2\C(=O)Nc3ccc(S(=O)(=O)N(C)c4cccc(Cl)c4)cc32)c(C)c1C(=O)N1CCN(C)CC1
active: Potency [5] 20900 nM | Potency [6] 10500 nM | Potency [7] 4680 nM | Potency [8] 16600 nM | Potency [10] 7420 nM
inactive: activation [1] -19.1% | Potency [2] | Potency [3] | Potency [4]

NC(=O)Nc1cc(-c2cccc(F)c2)sc1C(=O)N[C@H]1CCCNC1
inactive: Potency [2] | Potency [3] | Potency [4]
active: Potency [1] 8490 nM | Potency [5] 934 nM | Potency [6] 468 nM | Potency [7] 2.1 nM | Potency [8] 468 nM | Potency [9] 296 nM | Potency [10] 332 nM | Potency [11] 372 nM

CC1COC2(CCN(c3nc(=O)c4cc(C(F)(F)F)cc([N+](=O)[O-])c4s3)CC2)O1 (stereo not given)
inactive: activation [1] -5.81% and -10.5% | Potency [2] | Potency [3] | Potency [4] | viability [5] 104% | Potency [6] | Potency [7] | Potency [8] | Potency [9]

CC(=O)Nc1ccc([C@H](C)C(=O)Nc2ncc(C(C)C)s2)cc1
active: Potency [1] 3.06 µM and 2.69 µM | Potency [5] 3320 nM | Potency [6] 7420 nM | Potency [7] 5250 nM | Potency [8] 3320 nM | Potency [9] 3320 nM | Potency [11] 2950 nM
inactive: Potency [2] | Potency [3] | Potency [4]

Cc1nc(Nc2n[nH]c3c2CN(C(=O)N[C@H](CN(C)C)c2ccccc2)C3(C)C)c2sccc2n1
inactive: Potency [2] | Potency [3] | Potency [4]
active: Potency [1] 10700 nM | Potency [5] 1480 nM | Potency [6] 468 nM | Potency [7] 23.5 nM | Potency [8] 1180 nM | Potency [9] 148 nM

CC(C)OC(=O)C1=CN(C(=O)c2ccc(F)c(F)c2)CC(C)(C)c2c1[nH]c1ccccc21
inactive: activation [1] -3.85% and 0.955% | Potency [2] | Potency [3] | Potency [4] | viability [5] 109% | Potency [6] | Potency [7] | Potency [8] | Potency [9] | Potency [10] | Potency [11]

CC(C)N(C[C@H]1O[C@@H](n2cnc3c(N)ncnc32)[C@H](O)[C@@H]1O)C1CC(CCc2nc3ccc(C(C)(C)C)cc3[nH]2)C1 (stereo not given in full)
active: Potency [7] 6610 nM
inactive: activation [1] 15.8% and 10% | Potency [2] | Potency [3] | Potency [4] | viability [5] 125% | Potency [6] | Potency [8] | Potency [9] | Potency [10] | Potency [11]

O=C(COCC(=O)N1CCN(C(c2ccccc2)c2ccccc2)CC1)Nc1ccc(Cl)cc1C(=O)O
inactive: activation [1] -25.3% | Potency [2] | Potency [3] | Potency [4] | viability [5] 119% | Potency [6] | Potency [7] | Potency [8] | Potency [9] | Potency [10] | Potency [11]

CCC(C)(Oc1ccc(C2(c3ccc(OC(C)(CC)C(=O)O)cc3)CCCCC2)cc1)C(=O)O (stereo not given)
inactive: activation [1] -25.7% and 13.4% | Potency [2] | Potency [3] | Potency [4] | viability [5] 114% | Potency [6] | Potency [7] | Potency [8] | Potency [9] | Potency [10] | Potency [11]

O=C(O)CCn1c2c(c3ccccc31)C[C@H](NS(=O)(=O)c1ccc(F)cc1)CC2
inactive: activation [1] 0.565% and -1.83% and 6.68% | Potency [2] | Potency [3] | Potency [4] | viability [5] 105% | Potency [6] | Potency [7] | Potency [8] | Potency [9] | Potency [10] | Potency [11]

Fc1ccc2[nH]ccc2c1-c1nc(N2CCOCC2)c2sc(CN3CCN(CC4CC4)CC3)cc2n1
active: Potency [5] 23500 nM | Potency [6] 11800 nM | Potency [7] 14800 nM | Potency [8] 18600 nM | Potency [9] 16600 nM | Potency [10] 10500 nM | Potency [11] 8330 nM
inactive: activation [1] 22% | Potency [2] | Potency [3] | Potency [4]

Cc1c(-c2ccnn2C)cc(C(=O)NCc2ccc(S(C)(=O)=O)cn2)c(=O)n1-c1cccc(C(F)(F)F)c1
inactive: activation [1] -2.86% and -5.25% | Potency [2] | Potency [3] | Potency [4] | viability [5] 103% | Potency [6] | Potency [7] | Potency [8] | Potency [9] | Potency [10] | Potency [11]

Cn1cc(-c2ccc(F)c(C(F)(F)F)c2)nc1C1CCN(c2ncnc3[nH]ncc23)CC1
inactive: activation [1] 10% | Potency [2] | Potency [3] | Potency [4] | viability [5] 96.6% | Potency [9] | Potency [11]
active: Potency [6] 742 nM | Potency [10] 20900 nM

COCCN1CCN(Cc2ccc(-c3n[nH]c4c3C(=O)c3c(NC(=O)NN5CCOCC5)cccc3-4)cc2)CC1
active: Potency [1] 75.7 nM | Potency [5] 417 nM | Potency [6] 166 nM | Potency [7] 26.3 nM | Potency [9] 148 nM | Potency [10] 186 nM
inactive: Potency [2] | Potency [3] | Potency [4]

CCC(CC)C(c1ccc(Nc2nc3ccccc3s2)cc1)n1cncn1 (stereo not given)
inactive: activation [1] 17.2% | Potency [2] | Potency [3] | Potency [4]
active: Potency [5] 20900 nM | Potency [6] 11800 nM | Potency [10] 16600 nM

Cc1ccc2nc(NC(=O)CSc3nc4c(c(=O)n3-c3ccccc3)SCC4)sc2c1
inactive: activation [1] 24.2% and -14.8% | Potency [2] | Potency [3] | Potency [4] | viability [5] 114% | Potency [7] | Potency [8] | Potency [9] | Potency [10] | Potency [11]
